Targets with a hit are over-represented here; the source holds about 7,900 in all. About 0.6% of all pairs of compound and target were hits.
Key:
Test in all cases: log2 fold change, soluble protein after heating vs DMSO (PISA); higher = thermal stabilisation; K562 cells, 10 uM, 30 min; active = over 0.2 and 3.5 SD of the protein, either way, in both replicates (recomputed)
[1] = compound: C1=CC=C(C=C1)[C@H](COC2=CC3=C(C=C2)NC(=O)N3)NC(=O)C4=CC=CN(C4=O)CC5=CC(=C(C=C5)F)F
Outline: (§1)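 Thermal stability values are relative to control samples and come from duplicates. They are expressed as log2 fold changes. For measurement, K562 cells (2×10^6 cells/mL) received 10 μM compound for 30 min, and aliquots were heated for 3 min over 48°C-58°C, pooled, and extracted at 4°C in PBS with 0.5% NP-40. Soluble protein, the supernatant after 21,000xg for 90 min, was quantified by TMTpro 16plex LC-MS/MS with equalised channel sums.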

[2] = compound: CC1=C(SC2=C1C(=N[C@H](C3=NN=C(N32)C)CC(=O)N)C4=CC=C(C=C4)Cl)C
Outline: as §1

[3] = compound: CC1=C2C(=CC=C1)N=C(N(C2=O)C3=CC=CC=C3C)CN4C=NC5=C(N=CN=C54)N
Outline: as §1

[4] = compound: Cc1sc2c(c1C)C(c1ccc(Cl)cc1)=N[C@@H](CC(=O)OC(C)(C)C)c1nnc(C)n1-2
Outline: as §1

[5] = compound: c1ccc([C@@H]2C[C@H]2NC2CCNCC2)cc1
Outline: as §1

Measured: log2 fold change

HEATR3 (UniProt Q7Z4Q2)
UniProt Q7Z4Q2, sequence (Q7Z4Q2 whole entry, looked up): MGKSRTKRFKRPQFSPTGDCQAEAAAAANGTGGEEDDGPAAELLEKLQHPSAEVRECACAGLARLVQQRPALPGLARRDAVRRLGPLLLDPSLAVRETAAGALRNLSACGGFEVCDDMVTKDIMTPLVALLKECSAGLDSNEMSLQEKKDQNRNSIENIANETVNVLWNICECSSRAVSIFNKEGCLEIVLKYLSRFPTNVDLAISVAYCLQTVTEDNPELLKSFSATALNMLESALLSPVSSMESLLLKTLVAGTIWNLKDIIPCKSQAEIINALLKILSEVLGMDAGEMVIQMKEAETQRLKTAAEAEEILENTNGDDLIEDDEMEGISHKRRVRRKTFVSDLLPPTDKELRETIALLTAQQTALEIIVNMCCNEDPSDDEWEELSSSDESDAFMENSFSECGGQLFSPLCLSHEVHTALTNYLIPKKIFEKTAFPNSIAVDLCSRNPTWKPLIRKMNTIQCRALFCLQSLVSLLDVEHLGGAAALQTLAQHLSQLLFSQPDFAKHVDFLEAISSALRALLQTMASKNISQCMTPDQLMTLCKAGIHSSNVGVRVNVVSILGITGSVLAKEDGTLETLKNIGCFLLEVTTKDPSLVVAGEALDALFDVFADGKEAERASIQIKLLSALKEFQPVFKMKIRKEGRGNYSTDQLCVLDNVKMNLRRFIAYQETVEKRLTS
inactive: [1] -0.073 | [2] -0.014 | [3] 0.026 | [4] 0.004 | [5] -0.04

GTF3C5 isoform 3 (UniProt Q9Y5Q8)
inactive: [1] -0.097 | [2] -0.082 | [3] 0.103 | [4] 0.049 | [5] -0.159

HEXA (UniProt P06865)
inactive: [1] 0.042 | [2] -0.004 | [3] 0.052 | [4] -0.018 | [5] 0.024

GLS isoform 3 (UniProt O94925)
inactive: [1] -0.077 | [2] 0.204 | [3] 0.024 | [4] -0.168 | [5] 0.067

HOMER1 (UniProt Q86YM7)
inactive: [1] -0.08 | [2] 0.035 | [3] 0.02 | [4] -0.005 | [5] 0.007

GEMIN6 (UniProt Q8WXD5)
UniProt Q8WXD5, sequence (Q8WXD5 whole entry, looked up): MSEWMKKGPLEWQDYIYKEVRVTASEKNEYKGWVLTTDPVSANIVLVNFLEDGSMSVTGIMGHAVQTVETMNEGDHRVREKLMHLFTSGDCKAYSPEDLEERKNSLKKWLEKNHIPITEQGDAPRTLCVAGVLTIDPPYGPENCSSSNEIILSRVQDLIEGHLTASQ
inactive: [1] 0.027 | [2] -0.111 | [3] -0.053 | [4] -0.113 | [5] -0.063

HADHB (UniProt P55084)
inactive: [1] -0.238 | [2] 0.235 | [3] 0.2 | [4] 0.363 | [5] -0.085

GOPC (UniProt Q9HD26)
inactive: [1] -0.315 | [2] -0.016 | [3] 0.018 | [4] 0.169 | [5] -0.054

HNRNPF (UniProt P52597)
inactive: [1] -0.032 | [2] -0.049 | [3] -0.019 | [4] -0.02 | [5] -0.017

HDAC1 (UniProt Q13547)
UniProt Q13547, sequence (Q13547 whole entry, looked up): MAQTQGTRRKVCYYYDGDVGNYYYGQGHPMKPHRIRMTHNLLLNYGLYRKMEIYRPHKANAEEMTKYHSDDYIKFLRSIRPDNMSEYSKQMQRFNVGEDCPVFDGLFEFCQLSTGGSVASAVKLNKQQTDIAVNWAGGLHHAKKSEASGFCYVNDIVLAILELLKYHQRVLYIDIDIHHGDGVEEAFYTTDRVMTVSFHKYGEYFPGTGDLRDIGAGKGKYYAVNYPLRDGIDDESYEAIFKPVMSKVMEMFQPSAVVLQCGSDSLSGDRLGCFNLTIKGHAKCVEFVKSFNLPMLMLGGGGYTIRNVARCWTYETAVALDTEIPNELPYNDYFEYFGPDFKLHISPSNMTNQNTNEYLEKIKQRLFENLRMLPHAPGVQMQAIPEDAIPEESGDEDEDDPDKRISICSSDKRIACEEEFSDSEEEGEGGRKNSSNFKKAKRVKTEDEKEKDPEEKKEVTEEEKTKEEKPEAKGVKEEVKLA
inactive: [1] 0.004 | [2] 0 | [3] -0.004 | [4] 0.03 | [5] 0.154

FEN1 (UniProt P39748)
inactive: [1] -0.198 | [2] 0.097 | [3] 0.157 | [4] -0.009 | [5] -0.043

GOLGA8R (UniProt I6L899)
inactive: [1] 0.106 | [2] 0.211 | [3] 0.326 | [4] 0.043 | [5] -0.003

FANCD2 isoform 1 (UniProt Q9BXW9)
inactive: [1] -0.018 | [2] 0.068 | [3] 0.159 | [4] -0.041 | [5] -0.009

HDGFL2 (UniProt Q7Z4V5)
UniProt Q7Z4V5, sequence (Q7Z4V5 whole entry, looked up): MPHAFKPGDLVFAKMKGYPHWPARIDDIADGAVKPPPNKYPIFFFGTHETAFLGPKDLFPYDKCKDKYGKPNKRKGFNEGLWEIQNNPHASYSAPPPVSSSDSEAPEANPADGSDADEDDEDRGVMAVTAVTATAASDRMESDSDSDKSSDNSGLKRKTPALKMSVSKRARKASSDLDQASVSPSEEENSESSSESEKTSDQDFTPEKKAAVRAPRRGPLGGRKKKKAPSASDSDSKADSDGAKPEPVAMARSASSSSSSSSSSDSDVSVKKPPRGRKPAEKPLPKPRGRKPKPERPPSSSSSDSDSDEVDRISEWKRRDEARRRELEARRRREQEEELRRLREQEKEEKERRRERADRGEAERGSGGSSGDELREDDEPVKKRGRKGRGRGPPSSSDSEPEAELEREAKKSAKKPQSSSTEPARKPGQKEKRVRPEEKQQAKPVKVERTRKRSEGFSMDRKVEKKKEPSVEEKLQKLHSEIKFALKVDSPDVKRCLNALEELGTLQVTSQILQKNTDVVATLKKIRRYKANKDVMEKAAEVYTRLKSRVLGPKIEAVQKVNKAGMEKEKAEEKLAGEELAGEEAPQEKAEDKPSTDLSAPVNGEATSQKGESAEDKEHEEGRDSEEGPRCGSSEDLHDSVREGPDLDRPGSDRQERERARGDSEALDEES
inactive: [1] -0.043 | [2] 0.007 | [3] -0.03 | [4] -0.012 | [5] 0.065

GALNT11 (UniProt Q8NCW6)
UniProt Q8NCW6, sequence (Q8NCW6 whole entry, looked up): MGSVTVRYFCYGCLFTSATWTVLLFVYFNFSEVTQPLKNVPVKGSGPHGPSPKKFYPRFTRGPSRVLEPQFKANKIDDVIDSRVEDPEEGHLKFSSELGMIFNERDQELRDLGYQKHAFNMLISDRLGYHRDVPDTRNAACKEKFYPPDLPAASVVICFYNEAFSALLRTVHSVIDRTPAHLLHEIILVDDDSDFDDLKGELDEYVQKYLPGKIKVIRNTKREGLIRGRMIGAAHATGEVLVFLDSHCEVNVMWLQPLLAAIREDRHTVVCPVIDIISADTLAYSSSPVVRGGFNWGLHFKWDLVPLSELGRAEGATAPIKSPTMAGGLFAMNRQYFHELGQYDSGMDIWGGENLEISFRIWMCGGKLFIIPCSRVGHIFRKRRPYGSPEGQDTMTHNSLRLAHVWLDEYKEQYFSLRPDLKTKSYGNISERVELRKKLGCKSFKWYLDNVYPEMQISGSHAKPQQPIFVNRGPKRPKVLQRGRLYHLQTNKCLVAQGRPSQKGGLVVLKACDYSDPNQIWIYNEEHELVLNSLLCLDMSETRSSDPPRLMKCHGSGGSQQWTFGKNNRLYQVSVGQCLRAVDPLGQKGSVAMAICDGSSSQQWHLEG
inactive: [1] -0.027 | [2] 0.096 | [3] 0.093 | [4] -0.097 | [5] -0.027

HK2 (UniProt P52789)
UniProt P52789, sequence (P52789 whole entry, looked up): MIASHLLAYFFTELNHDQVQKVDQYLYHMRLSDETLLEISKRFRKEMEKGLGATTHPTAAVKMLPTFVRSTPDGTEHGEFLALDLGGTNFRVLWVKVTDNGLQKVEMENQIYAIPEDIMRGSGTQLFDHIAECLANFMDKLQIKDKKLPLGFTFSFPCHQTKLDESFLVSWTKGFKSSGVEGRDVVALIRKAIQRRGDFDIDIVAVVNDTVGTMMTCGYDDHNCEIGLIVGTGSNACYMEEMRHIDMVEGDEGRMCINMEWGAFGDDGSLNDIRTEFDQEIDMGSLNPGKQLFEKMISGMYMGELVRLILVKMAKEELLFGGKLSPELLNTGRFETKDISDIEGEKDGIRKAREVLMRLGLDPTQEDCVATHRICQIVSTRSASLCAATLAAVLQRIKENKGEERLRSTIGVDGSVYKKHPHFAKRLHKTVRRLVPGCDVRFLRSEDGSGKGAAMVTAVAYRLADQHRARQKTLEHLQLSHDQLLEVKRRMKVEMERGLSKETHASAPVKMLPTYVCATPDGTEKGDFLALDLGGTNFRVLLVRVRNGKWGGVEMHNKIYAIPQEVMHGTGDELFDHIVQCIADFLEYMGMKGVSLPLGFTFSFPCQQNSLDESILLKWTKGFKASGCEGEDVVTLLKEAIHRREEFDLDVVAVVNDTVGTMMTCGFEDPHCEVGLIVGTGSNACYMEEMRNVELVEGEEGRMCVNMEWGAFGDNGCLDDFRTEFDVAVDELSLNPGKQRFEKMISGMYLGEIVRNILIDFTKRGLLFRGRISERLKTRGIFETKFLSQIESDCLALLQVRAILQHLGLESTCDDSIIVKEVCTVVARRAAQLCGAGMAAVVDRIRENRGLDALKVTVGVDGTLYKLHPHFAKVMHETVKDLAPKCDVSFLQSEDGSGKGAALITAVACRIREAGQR
inactive: [1] -0.006 | [2] 0.045 | [3] 0.007 | [4] -0.025 | [5] -0.016

HEXB (UniProt P07686)
UniProt P07686, sequence (P07686 whole entry, looked up): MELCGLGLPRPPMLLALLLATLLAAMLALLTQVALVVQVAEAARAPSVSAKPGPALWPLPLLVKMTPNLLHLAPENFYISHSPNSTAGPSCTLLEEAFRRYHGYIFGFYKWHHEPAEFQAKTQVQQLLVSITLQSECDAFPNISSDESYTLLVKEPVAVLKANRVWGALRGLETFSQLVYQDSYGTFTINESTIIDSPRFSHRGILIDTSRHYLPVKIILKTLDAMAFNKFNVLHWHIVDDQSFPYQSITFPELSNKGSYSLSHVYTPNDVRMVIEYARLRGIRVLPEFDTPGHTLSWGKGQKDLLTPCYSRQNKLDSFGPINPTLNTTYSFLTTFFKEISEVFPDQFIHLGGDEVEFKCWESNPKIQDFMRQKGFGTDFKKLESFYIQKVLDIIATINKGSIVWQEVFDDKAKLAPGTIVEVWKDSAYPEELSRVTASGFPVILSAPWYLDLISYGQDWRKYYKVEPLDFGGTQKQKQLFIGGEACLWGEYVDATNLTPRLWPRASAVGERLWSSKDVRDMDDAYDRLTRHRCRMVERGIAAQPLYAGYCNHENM
inactive: [1] 0.028 | [2] 0.005 | [3] 0.064 | [4] -0.008 | [5] 0.016

GLUD2 (UniProt P49448)
inactive: [1] 0.026 | [2] 0.061 | [3] -0.029 | [4] 0.047 | [5] -0.005

HNRNPH1 (UniProt P31943)
UniProt P31943, sequence (P31943 whole entry, looked up): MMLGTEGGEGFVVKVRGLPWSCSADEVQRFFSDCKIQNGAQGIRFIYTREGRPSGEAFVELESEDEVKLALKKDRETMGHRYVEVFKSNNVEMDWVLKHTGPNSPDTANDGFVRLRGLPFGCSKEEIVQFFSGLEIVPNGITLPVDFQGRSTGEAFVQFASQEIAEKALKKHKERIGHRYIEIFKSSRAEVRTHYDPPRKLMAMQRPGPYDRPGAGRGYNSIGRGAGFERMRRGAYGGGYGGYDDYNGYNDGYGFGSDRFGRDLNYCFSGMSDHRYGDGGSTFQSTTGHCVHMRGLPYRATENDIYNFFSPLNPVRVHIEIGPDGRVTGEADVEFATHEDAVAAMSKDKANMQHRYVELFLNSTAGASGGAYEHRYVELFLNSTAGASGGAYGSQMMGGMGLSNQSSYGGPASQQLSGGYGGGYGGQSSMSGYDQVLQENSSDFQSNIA
inactive: [1] -0.032 | [2] -0.007 | [3] 0.045 | [4] -0.015 | [5] -0.017

GUSB (UniProt P08236)
inactive: [1] 0.019 | [2] -0.057 | [3] -0.048 | [4] 0.039 | [5] 0.053

FBXO3 (UniProt Q9UK99)
UniProt Q9UK99, sequence (Q9UK99 whole entry, looked up): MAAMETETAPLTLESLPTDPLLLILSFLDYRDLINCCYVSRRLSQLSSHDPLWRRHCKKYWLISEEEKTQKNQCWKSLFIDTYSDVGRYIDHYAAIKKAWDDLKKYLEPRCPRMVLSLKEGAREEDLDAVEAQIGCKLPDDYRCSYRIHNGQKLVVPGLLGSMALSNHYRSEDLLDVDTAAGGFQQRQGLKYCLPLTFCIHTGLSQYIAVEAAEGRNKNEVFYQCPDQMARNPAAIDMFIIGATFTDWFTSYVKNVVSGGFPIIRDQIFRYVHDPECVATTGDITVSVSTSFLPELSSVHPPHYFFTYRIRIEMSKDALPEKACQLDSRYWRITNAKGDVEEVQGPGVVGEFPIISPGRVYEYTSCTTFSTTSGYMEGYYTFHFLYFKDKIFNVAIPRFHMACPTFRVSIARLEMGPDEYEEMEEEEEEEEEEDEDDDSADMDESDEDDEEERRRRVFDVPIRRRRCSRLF
inactive: [1] 0.006 | [2] -0.03 | [3] 0.033 | [4] 0.055 | [5] 0.127

GNL3 (UniProt Q9BVP2)
inactive: [1] 0.101 | [2] 0.112 | [3] 0.164 | [4] -0.131 | [5] -0.053

GOLGB1 isoform 2 (UniProt Q14789)
inactive: [1] 0.045 | [2] -0.024 | [3] 0.018 | [4] 0.013 | [5] 0.045

FBXO6 (UniProt Q9NRD1)
inactive: [1] 0.013 | [2] 0.087 | [3] 0.041 | [4] -0.041 | [5] -0.032
